# Laboratory results published in PubChem BioAssay (NCATS).
# Results filed as inconclusive are left out. Calls of active or inactive are those of the source. Unless noted, the call rests on the fitted dose curve; in most records, active means well fitted curve in the direction sought with a large enough effect; inconclusive means small, poorly fitted or top-dose-only effect, or another doubt; inactive means no such curve, though single readings can be large; an effect the other way counts as inactive or inconclusive.
# What was measured:
# [1] = NCATS anti-infectives library activity on HEK293 viability as a counter-qHTS vs the C. elegans viability qHTS (AID 1745854); further: on the % scale 0 is the no-effect control and ±100 the full control effect
# Method in brief: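 Cytotoxicity counter-screen to a worm viability qHTS: CellTiter-Glo luminescence read 10 min after reagent addition. Compounds (final up to 41.7 uM, a 1:5 dilution series) incubated 24 hr at 37C with 1,500 HEK293 cells per well; digitonin control.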
# [2] = biological target: Catechol O-methyltransferase (Homo sapiens) (UniProt P21964); test: Confirmatory Screen for Target Class Profiling of Small Molecule Inhibitors of Methyltransferases (AID 1745852; calls by dose curve; further: potency means the concentration at half of the fitted maximal effect); conditions: MTase-Glo luminescence, SAH detection, recombinant enzyme; measured here: COMT max response; stronger effect = lower value
# Sequence of Catechol O-methyltransferase (Homo sapiens) (P21964 whole entry, looked up): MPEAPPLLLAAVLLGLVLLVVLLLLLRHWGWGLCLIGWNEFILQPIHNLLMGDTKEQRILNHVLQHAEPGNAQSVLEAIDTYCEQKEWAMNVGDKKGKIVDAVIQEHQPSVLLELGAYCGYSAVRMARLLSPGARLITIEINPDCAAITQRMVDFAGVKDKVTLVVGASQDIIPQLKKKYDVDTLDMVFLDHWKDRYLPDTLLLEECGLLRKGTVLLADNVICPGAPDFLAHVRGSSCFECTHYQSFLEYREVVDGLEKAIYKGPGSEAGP
# [3] = biological target: Guanidinoacetate N-methyltransferase (Homo sapiens) (UniProt Q14353); test: as above; conditions: activity change, negative = inhibition: at 57.3 µM (top of the series) unless noted
# [4] = biological target: Nicotinamide N-methyltransferase (Homo sapiens) (UniProt P40261); test: as above; conditions: MTase-Glo luminescence, SAH detection, recombinant enzyme; measured here: NNMT max response; stronger effect = lower value
# Sequence of Nicotinamide N-methyltransferase (Homo sapiens) (P40261 whole entry, looked up): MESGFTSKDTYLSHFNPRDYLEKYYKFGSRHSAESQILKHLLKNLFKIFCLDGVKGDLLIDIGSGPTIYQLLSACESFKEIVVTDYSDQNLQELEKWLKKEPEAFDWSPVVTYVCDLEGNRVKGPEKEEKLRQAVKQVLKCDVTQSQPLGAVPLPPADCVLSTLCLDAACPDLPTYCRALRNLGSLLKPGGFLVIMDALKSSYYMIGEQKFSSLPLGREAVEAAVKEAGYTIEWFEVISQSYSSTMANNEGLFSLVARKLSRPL
# [5] = biological target: Phenylethanolamine N-methyltransferase (Homo sapiens) (UniProt P11086); test: as above; conditions: MTase-Glo luminescence, SAH detection, recombinant enzyme; measured here: PNMT max response; stronger effect = lower value
# Sequence of Phenylethanolamine N-methyltransferase (Homo sapiens) (P11086 whole entry, looked up): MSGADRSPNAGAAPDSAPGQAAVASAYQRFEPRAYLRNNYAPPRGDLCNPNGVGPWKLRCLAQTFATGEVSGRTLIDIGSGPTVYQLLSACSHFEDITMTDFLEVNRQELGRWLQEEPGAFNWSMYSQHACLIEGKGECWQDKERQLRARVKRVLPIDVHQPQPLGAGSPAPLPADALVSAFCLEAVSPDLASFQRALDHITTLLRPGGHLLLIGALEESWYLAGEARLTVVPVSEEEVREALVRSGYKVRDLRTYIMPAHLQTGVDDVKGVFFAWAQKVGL
# [6] = AP1 Signaling Pathway (AID 357; active means well fitted curve in either direction with a large enough effect, not every such curve was filed as active;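 further: ME-180 reporter cells stimulated with EGF at its EC50 level; on the % scale 0 is the no-effect control and ±100 the full control effect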); conditions: ME-180 AP-1-bla reporter, EGF-induced, beta-lactamase ratio, 5 h; at 7.69 µM (top of the series) unless noted
# Method in brief: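 Cells are seeded overnight, exposed to compound titrations and an EC50 level of EGF for 5 hours at 37 °C, then loaded with CCF4 dye for 2.5 hours. Beta-lactamase activity under the AP-1 element is read as a blue/green ratio.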
# [7] = biological target: Cytochrome P450 1A2 (Homo sapiens) (UniProt P05177); test: p450-cyp1a2 (AID 410; calls by dose curve; further: potency means the concentration at half of the fitted maximal effect;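 on activity change, negative = inhibition: -100% = full effect of reference inhibitor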)
# Sequence of Cytochrome P450 1A2 (Homo sapiens) (P05177 whole entry, looked up): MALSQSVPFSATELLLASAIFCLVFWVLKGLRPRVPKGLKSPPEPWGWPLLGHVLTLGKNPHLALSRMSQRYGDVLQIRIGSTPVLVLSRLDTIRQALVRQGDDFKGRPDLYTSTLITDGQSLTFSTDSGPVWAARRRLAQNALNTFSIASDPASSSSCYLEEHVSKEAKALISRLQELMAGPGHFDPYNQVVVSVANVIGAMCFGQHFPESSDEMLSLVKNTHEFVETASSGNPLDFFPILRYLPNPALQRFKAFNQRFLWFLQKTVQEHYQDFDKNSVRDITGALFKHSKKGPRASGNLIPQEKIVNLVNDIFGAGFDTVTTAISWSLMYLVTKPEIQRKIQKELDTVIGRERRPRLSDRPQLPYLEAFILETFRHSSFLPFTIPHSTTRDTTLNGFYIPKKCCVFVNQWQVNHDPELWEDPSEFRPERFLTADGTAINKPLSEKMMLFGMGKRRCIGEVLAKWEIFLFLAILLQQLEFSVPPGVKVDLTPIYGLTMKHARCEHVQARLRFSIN
# Method in brief: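 Luminescent demethylation readout: Luciferin-ME (100uM, equal to Km) turned over by 20nM CYP1A2 for 60 min at room temperature after NADPH regeneration addition, following 10 min compound preincubation. Normalization used 57 uM furafylline as full inhibition.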
# [8] = NFAT Signaling Pathway (AID 444; active means well fitted curve in either direction with a large enough effect, not every such curve was filed as active;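 further: carbachol stimulus at about its EC50 of 1 µM final; on the % scale 0 is the no-effect control and ±100 the full control effect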); conditions: Jurkat NFAT-bla M1, carbachol, beta-lactamase ratio, 5 h; at 7.69 µM (top of the series) unless noted
# Method in brief: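 Jurkat cells with NFAT-driven β-lactamase reporter and co-expressed M1 receptor, stimulated with carbachol (final 1 uM, ~EC50), compound titration, 5 h at 37 °C. CCF4 loaded 1 h at RT; 460/530 nm ratio gave %activity and AC50.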
# [9] = biological target: Glucocorticoid receptor (Homo sapiens) (UniProt P04150); test: GR-GFP Redistribution (AID 450;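 active means compounds whose dose series gives a full or clear partial fitted curve of increased nuclear translocation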; further: potency means the concentration at half of the fitted maximal effect); conditions: U2OS GR-GFP nuclear translocation, laser cytometry, 2 h
# Sequence of Glucocorticoid receptor (Homo sapiens) (P04150 whole entry, looked up, the tested form may be a part): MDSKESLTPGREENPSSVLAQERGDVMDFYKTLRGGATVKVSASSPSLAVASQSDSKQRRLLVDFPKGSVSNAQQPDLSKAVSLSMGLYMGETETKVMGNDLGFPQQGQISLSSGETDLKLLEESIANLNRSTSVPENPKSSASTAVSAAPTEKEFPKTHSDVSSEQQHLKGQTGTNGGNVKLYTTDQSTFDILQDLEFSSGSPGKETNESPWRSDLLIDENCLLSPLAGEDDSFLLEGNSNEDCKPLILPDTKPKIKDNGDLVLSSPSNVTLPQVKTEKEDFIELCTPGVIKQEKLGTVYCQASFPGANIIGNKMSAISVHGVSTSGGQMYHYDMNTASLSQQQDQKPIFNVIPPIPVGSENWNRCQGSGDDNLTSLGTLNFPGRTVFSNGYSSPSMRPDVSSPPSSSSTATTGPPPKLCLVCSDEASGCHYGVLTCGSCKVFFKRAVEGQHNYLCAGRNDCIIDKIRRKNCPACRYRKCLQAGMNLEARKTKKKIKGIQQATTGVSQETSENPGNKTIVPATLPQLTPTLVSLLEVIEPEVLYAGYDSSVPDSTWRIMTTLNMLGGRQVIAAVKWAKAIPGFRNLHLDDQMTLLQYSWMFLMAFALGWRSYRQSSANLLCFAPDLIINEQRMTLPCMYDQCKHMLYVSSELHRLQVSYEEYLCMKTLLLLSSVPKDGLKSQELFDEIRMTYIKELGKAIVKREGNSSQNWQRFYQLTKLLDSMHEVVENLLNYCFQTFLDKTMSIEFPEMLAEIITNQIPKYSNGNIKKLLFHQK
# [10] = biological target: Glucocorticoid receptor (Homo sapiens) (UniProt P04150); test: GR-EFC Redistribution (AID 451; calls by dose curve; further: potency means the concentration at half of the fitted maximal effect); conditions: CHO-K1 GR-EFC translocation, beta-gal luminescence, 2 h
# Method in brief: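 CHO-K1 cells expressing nuclear EA and GR-ED fragments of b-gal; compounds titrated up to 46 uM final, 2 h at 37 C. GR nuclear translocation read as complemented b-gal luminescence after 1 h RT detection.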
# [11] = biological target: 3',5'-cyclic-AMP phosphodiesterase 4B (Homo sapiens) (UniProt Q07343); test: qHTS Assay for Inhibitors of PDE-IV (AID 607; active means well fitted activation curve with a large enough effect in the main read-out, with a control signal flat, not every such curve was filed as active; further: % of control where 0% means no effect)
# Sequence of 3',5'-cyclic-AMP phosphodiesterase 4B (Homo sapiens) (Q07343 whole entry, looked up): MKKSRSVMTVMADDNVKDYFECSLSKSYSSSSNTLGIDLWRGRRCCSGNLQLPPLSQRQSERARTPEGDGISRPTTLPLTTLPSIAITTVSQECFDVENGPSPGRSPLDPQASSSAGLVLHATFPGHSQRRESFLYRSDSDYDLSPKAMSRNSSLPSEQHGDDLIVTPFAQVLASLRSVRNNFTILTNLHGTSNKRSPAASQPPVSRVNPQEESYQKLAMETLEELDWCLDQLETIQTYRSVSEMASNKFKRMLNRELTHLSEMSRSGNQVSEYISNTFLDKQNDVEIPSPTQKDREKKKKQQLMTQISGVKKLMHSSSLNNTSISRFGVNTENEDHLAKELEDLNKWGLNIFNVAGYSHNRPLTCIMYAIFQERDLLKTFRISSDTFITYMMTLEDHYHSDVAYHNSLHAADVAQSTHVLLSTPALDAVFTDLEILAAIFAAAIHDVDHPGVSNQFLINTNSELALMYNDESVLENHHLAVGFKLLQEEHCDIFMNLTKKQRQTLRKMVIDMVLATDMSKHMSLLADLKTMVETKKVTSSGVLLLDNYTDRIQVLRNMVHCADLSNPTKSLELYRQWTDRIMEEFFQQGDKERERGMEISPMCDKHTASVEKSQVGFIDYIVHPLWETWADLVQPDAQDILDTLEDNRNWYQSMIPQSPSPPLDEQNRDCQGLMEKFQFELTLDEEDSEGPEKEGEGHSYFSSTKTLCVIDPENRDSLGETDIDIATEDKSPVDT
# Method in brief: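 The readout is membrane depolarisation from a cAMP-sensing CNG channel, detected with a potential dye at ex 535/em 590. Cells were HEK293-derived (endogenous PDE-IV) at 1000 cells/well, titrated up to 22.9 uM final.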
# [12] = biological target: Guanine nucleotide-binding protein G(i) subunit alpha-1 (Homo sapiens) (UniProt P63096); test: qHTS Assay for Inhibitors of RGS12 GoLoco Motif Activity (Green Fluorophore) (AID 879);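 further: 0% = labeled peptide with Gαi1 and full inhibition = labeled peptide alone without protein; negative values mean loss of peptide binding seen as reduced polarization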
# Method in brief: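 A drop in FITC polarization marked displacement of the FITC-tagged RGS12 GoLoco peptide (10 nM) from Gαi1 (50 nM). Compounds were incubated 10 min at room temperature in Tris pH 7.5 buffer containing 150 mM NaCl, 0.1 mM GDP and 0.05% NP40; unlabeled peptide titration served as control.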
# [13] = biological target: Cytochrome P450 3A4 (Homo sapiens) (UniProt P08684); test: qHTS Assay for Activators of Cytochrome P450 3A4 (AID 885); further: nearly all actives have a fitted effect of over 65% in size
# Sequence of Cytochrome P450 3A4 (Homo sapiens) (P08684 whole entry, looked up): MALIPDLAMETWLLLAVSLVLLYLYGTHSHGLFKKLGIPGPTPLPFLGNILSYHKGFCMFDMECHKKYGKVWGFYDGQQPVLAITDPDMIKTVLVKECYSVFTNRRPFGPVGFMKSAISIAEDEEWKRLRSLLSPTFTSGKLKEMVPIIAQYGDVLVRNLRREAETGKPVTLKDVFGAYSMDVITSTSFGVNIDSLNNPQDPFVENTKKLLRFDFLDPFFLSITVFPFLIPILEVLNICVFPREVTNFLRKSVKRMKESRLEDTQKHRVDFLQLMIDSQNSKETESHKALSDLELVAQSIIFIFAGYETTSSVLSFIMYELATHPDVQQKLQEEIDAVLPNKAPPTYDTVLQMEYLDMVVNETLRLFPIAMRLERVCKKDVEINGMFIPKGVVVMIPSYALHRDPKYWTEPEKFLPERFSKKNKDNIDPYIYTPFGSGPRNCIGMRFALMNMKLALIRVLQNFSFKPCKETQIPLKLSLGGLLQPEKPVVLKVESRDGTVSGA
# Method in brief: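 Activators are scored by enhanced luminescence from CYP3A4 conversion of luciferin-PPXE (25uM, equal to KM) to luciferin, after 60 min at RT with an NADPH-regenerating system.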
# [14] = qHTS Assay for Identification of Small Molecule Antagonists for NFkB Signaling Pathway (AID 895; active means well fitted inhibition curve with a large enough effect in the signal ratio, with a control signal flat, not every such curve was filed as active; the % refers to the signal ratio; further: potency means the concentration at half of the fitted maximal effect); conditions: NFkB beta-lactamase reporter cells, FRET ratio 460/530; stimulated with 10 pM TNF alpha
# Method in brief: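 ME-180 NFkB-bla cells (beta-lactamase under NFkB response element), plated overnight, treated with compound then 10 pM TNF alpha (about EC50) for 5 hrs at 37 C. LiveBLAzer FRET read at 460/530 nm emission, 405 nm excitation.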
# [15] = biological target: Muscarinic acetylcholine receptor M1 (Rattus norvegicus) (UniProt P08482); test: qHTS Assay for Antagonists of Acetylcholine Muscarinic M1 Receptor: Kinetic Measurement of Intracellular Calcium Response (AID 943);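 further: Fluo-4 calcium signal as peak divided by basal fluorescence over 4 min; nearly all actives have a fitted effect of over 75% in size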
# Method in brief: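 Antagonism measured as reduction of carbachol-evoked (EC80, 100 nM final) calcium flux in rat M1-CHO cells after 10 min compound exposure. Fluo-4 signal read kinetically; ratio of maximal to basal fluorescence.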
# [16] = biological target: Pyruvate kinase (Leishmania mexicana) (UniProt Q27686); test: qHTS Validation Assay for Inhibitors of Leishmania Mexicana Pyruvate Kinase (AID 945);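 further: 0% = DMSO only neutral control wells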
# Method in brief: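 Pyruvate kinase activity of E451W LmPYK (0.2 nM) was followed as ATP output after 1 h at room temperature with 0.5 mM PEP and 0.1 mM ADP, detected by PKLight luminescence.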
# [17] = biological target: Pyruvate kinase PKM (Homo sapiens) (UniProt P14618); test: qHTS Assay for Activators of Human Muscle Pyruvate Kinase (AID 954; active means well fitted curve in the direction sought with a large enough effect, not every such curve was filed as active;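 further: 0% = uninhibited enzyme and -100% = no enzyme or full thiadiazolimine inhibition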)
# Sequence of Pyruvate kinase PKM (Homo sapiens) (P14618 whole entry, looked up): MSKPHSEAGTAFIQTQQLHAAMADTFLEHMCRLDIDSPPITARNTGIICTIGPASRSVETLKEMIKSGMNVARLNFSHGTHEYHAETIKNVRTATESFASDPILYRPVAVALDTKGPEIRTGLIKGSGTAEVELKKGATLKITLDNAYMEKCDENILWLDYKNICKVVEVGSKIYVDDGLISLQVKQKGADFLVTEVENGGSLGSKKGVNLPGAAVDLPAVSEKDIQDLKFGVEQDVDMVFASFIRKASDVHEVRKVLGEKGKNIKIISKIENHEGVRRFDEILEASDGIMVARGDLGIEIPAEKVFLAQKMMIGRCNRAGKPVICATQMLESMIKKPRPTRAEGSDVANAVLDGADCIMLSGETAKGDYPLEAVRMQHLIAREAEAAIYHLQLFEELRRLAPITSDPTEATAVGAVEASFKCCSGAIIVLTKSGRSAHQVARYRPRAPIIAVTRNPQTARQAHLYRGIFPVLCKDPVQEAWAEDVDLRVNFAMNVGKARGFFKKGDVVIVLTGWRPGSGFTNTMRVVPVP
# Method in brief: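 PKM2, human, >95% pure, 0.1 nM; PEP 0.5 mM (Km), ADP 0.1 mM; 50 mM imidazole pH 7.2, 50 mM KCl, 0.01% Tween 20, 0.05% BSA; 1 h RT; luciferase luminescence readout.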
# [18] = biological target: Alpha-galactosidase A (Homo sapiens) (UniProt P06280); test: Counterscreen for Glucocerebrosidase Inhibitors: qHTS Assay for Human alpha-Galactosidase at pH 4.5 (AID 992); further: 0% is about no effect
# Method in brief: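 Fluorogenic 4-MU alpha-D-galactoside (80 uM) hydrolysis, 2 nM enzyme, pH 4.5 citrate buffer + 0.005% Tween-20; 20 min RT; NaOH/glycine pH 10 stop; Ex365/Em440. Compounds titrated 0.7 nM–77 uM; Hill-equation AC50.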
# [19] = biological target: alpha-glucosidase (Oryza sativa, rice) (UniProt Q653V4); test: Counterscreen for Glucocerebrosidase Inhibitors: qHTS Assay for Rice alpha-Glucosidase at pH 5.0 (AID 997);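 further: 0% = full activity with enzyme and -100% = basal without enzyme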
# Method in brief: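 Endpoint fluorogenic assay at pH 5.0: compounds (0.7 nM to 77 uM) titrated against 4 nM rice enzyme and 400 uM 4-MU-alpha-glucoside for 20 min at room temperature; NaOH/glycine stop, read ex 365/em 440 nm, Hill-fitted AC50.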
# [20] = biological target: Mitogen-activated protein kinase 10 (Mus musculus) (UniProt Q61831); test: JNK3 AlphaScreen Assay (AID 530; active means well fitted curve in either direction with a large enough effect, not every such curve was filed as active;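 further: kinase came from lysate of stimulated human HepG2 cells; signal reports phosphorylation of biotinylated GST-cJun 1-79 at Ser73 with 10 µM ATP; on the % scale 0 is the no-effect control and ±100 the full control effect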)
# Method in brief: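 Activity was read by AlphaScreen after JNK3-containing HepG2 lysate (cytokine pre-activated) phosphorylated biotinylated GST-cJun with 10 uM ATP at room temperature. Phospho-Ser73 cJun antibody with Protein-A acceptor beads provided detection.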
# [21] = biological target: Cytochrome P450 2C9 (Homo sapiens) (UniProt P11712); test: qHTS Assay for Inhibitors and Substrates of Cytochrome P450 2C9 (AID 883); further: on the % scale 0 is the no-effect control and ±100 the full control effect; nearly all actives have a fitted effect of over 60% in size
# Sequence of Cytochrome P450 2C9 (Homo sapiens) (P11712 whole entry, looked up): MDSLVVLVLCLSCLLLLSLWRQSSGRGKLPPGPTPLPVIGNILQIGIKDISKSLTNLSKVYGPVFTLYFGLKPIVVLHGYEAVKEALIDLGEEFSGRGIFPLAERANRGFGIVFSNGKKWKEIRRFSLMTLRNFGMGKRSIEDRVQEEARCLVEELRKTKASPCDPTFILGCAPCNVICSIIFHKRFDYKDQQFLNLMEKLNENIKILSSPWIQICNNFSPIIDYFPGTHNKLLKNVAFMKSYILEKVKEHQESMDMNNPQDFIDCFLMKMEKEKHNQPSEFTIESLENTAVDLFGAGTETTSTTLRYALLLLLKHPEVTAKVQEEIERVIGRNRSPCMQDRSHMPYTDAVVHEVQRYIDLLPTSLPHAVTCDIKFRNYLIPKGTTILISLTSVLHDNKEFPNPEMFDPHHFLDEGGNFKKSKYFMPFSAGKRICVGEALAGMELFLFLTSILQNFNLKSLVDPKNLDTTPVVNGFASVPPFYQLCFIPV
# Method in brief: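 Signal: luciferase luminescence reporting luciferin produced by CYP2C9. Conditions: 10nM enzyme, Luciferin-H 100uM at KM, 25mM KPO4, 37C, 60 min NADPH-driven reaction. Reference: 57uM sulphaphenazole as 100% inhibition.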
# [22] = biological target: Cytochrome P450 3A4 (Homo sapiens) (UniProt P08684); test: qHTS Assay for Inhibitors and Substrates of Cytochrome P450 3A4 (AID 884); further: potency means the concentration at half of the fitted maximal effect; nearly all actives have a fitted effect of over 50% in size
# Method in brief: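 Luminescent readout of luciferin produced by CYP3A4 (20 nM) dealkylation of Luciferin-PPXE, 25 uM (its KM). NADPH-driven reaction ran 60 min at RT after 10 min compound preincubation; data scaled to 57 uM ketoconazole as 100% inhibition.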
# [23] = biological target: Cytochrome P450 2D6 (Homo sapiens) (UniProt P10635); test: qHTS Assay for Inhibitors and Substrates of Cytochrome P450 2D6 (AID 891);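 further: luciferin methyl ether substrate demethylated by CYP2D6 with NADPH regeneration; on the % scale 0 is the no-effect control and ±100 the full control effect; nearly all actives have a fitted effect of over 60% in size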
# Method in brief: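 Luminescent read-out of luciferin formed by 5 nM human CYP2D6 demethylating 30 uM Luciferin-ME EGE (Km level) over 60 min at room temperature after NADPH regeneration addition. Data normalized to full inhibition by 1.43 uM quinidine.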
# [24] = biological target: DNA dC->dU-editing enzyme APOBEC-3G (Homo sapiens) (UniProt Q9HC16); test: qHTS for inhibitors of Vif-A3G interactions: Validation (AID 588379); further: 0% is about no effect
# Sequence of DNA dC->dU-editing enzyme APOBEC-3G (Homo sapiens) (Q9HC16 whole entry, looked up): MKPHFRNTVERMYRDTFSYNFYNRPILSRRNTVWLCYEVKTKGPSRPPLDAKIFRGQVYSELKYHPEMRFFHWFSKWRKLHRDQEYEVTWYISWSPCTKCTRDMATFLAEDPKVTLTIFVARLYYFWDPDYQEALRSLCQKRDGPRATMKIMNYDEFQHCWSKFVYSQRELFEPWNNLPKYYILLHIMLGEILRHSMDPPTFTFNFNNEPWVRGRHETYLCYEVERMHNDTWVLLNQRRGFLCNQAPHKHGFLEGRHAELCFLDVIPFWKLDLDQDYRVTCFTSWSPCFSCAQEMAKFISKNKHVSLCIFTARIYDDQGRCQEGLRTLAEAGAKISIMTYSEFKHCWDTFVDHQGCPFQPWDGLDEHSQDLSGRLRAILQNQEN
# Method in brief: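 Yellow fluorescence (Ex 488, Em 500-530) of Vif-coexpressing HeLa A3G-eYFP cells, scanned by Acumen cytometer, reports blocked A3G degradation. Cells plated at 700/well overnight at 37 deg C before compound addition, then a further overnight compound incubation at 37 deg C.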
structure (smiles),measurement,setting,value
Cc1ccc(C(=O)NCCCCCC(=O)Nc2ccccc2N)cc1,Potency,[1],inactive
COc1ccc(NC(=O)C(C)(C)Oc2nn(CC3CC3)c3ccc(CN4CCCC4)cc23)cc1,activity,[2],8.52%
same,"activity change, negative = inhibition",[3],9.81%
same,activity,[4],5.5%
same,activity,[5],9.18%
O=c1cc(O)cc(/C=C\c2ccc(O)c(O)c2)o1,"activity change, negative = inhibition",[6],-18.8% [at 38 µM] (inactive)
same,Potency,[7],inactive
same,"activity change, negative = inhibition",[8],-13.6% [at 38 µM] (inactive)
same,Potency,[9],> 46 µM (inactive)
same,Potency,[10],> 46 µM (inactive)
same,Potency,[11],inactive
same,Potency,[12],inactive
same,outcome,[13],inactive
same,Potency,[14],1.26 µM (active)
same,Potency,[15],inactive
same,outcome,[16],inactive
same,outcome,[17],inactive
same,outcome,[18],inactive
same,outcome,[19],inactive
same,activity,[2],135%
same,Potency,[3],24.3 µM (active)
same,activity,[4],-15.8%
same,activity,[5],-1.5%
CC(C)C1=C2[C@H]3CC[C@@H]4[C@@]5(C)CC[C@H](OC(=O)CC(C)(C)C(=O)O)C(C)(C)[C@@H]5CC[C@@]4(C)[C@]3(C)CC[C@@]2([C@@H](O)CN(CCN(C)C)Cc2ccc(Cl)cc2)CC1=O,Potency,[1],inactive
COc1ccc(-c2oc3ccc(C)cc3c(=O)c2O)cc1OC,Potency,[7],0.251 µM (active)
same,Potency,[9],> 46 µM (inactive)
same,Potency,[10],> 46 µM (inactive)
same,Potency,[20],inactive
same,Potency,[11],inactive
same,Potency,[21],inactive
same,Potency,[22],3.98 µM (active)
same,outcome,[13],inactive
same,Potency,[23],inactive
same,outcome,[24],inactive
same,activity,[2],-1%
same,"activity change, negative = inhibition",[3],0%
same,activity,[4],1.6%
same,activity,[5],4.32%
Cc1ccc(N)cc1C(=O)N[C@H](C)c1cccc2ccccc12,Potency,[1],inactive
CC(C)Cn1c(=O)c2ccccc2n2c(CCC(=O)NCCc3ccc(Cl)cc3)nnc12,activity,[2],-5.92%
same,"activity change, negative = inhibition",[3],-1.54%
same,activity,[4],-41%
same,activity,[5],-6.54%
CN1CCC(N2CC[C@H](c3nc4ccccc4[nH]3)C2)CC1,activity,[2],-6.53%
same,"activity change, negative = inhibition",[3],-8.47% [at 114 µM]
same,activity,[4],-26.5%
same,activity,[5],-6.23%
